Screening data deposited in PubChem by National Center for Advancing Translational Sciences (NCATS).
IMPase inh – IMPase inhibition in cells; P97697; CHO-M1 cells, IP1 accumulation, HTRF TR-FRET ratio; inhibition (IP1 accumulation), % at 46.1 µM; 120,000 tested, under 10 active; active = well fitted curve in the direction sought with a large enough effect in the signal ratio, not every such curve was filed as active; inconclusive = small, poorly fitted or top-dose-only effect, or a change in a side signal; inactive = no such curve, though single readings can be large or run the other way; the % refers to the signal ratio;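 also: cells stimulated with carbachol in lithium chloride buffer; plate controls were DMSO basal wells for no effect and reference inhibitor wells for full effect; higher means more IMPase inhibition seen as more IP1 and lower FRET ratio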
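In this qHTS, compounds (final up to 46 uM) act on CHO-M1 cells that are then activated through the M1 receptor with carbachol, in pH 7.4 buffer containing 50 mM LiCl, for 30 min. IP1 accumulation is quantified by the IP-One immunoassay.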
HPGD inh – blocks human HPGD enzyme activity; P15428; purified HPGD, NADH fluorescence kinetic, PGE2 substrate; Potency, µM, for inactives: at the top dose activity change, negative = inhibition, hits mostly inhibitors; 150,000 compounds, 4.3% hits; AID 894; also: potency is read from the fitted curve at half-maximal effect
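20 nM HPGD preincubated 15 min at room temperature with compound in 50 mM Tris-HCl pH 8, 0.01% Tween 20. Started with 1 mM NAD+ and 30 uM prostaglandin E2; NADH fluorescence (360/450 nm) read 5 times over 30-s intervals, last minus first.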
ALDH1A1 inh – inhibitors of human aldehyde dehydrogenase 1A1 | Potency, µM (series often up to 75.3 µM), without a hit: at the top dose activity, negative = inhibition, usual class: inhibitors | Purified ALDH1A1, NADH fluorescence, propionaldehyde substrate | P00352 | 220,000 compounds, 7.3% hits;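 also: potency is read from the fitted curve at half-maximal effect; plate controls were no enzyme wells and a reference inhibitor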
Target sequence (P00352 whole entry, looked up): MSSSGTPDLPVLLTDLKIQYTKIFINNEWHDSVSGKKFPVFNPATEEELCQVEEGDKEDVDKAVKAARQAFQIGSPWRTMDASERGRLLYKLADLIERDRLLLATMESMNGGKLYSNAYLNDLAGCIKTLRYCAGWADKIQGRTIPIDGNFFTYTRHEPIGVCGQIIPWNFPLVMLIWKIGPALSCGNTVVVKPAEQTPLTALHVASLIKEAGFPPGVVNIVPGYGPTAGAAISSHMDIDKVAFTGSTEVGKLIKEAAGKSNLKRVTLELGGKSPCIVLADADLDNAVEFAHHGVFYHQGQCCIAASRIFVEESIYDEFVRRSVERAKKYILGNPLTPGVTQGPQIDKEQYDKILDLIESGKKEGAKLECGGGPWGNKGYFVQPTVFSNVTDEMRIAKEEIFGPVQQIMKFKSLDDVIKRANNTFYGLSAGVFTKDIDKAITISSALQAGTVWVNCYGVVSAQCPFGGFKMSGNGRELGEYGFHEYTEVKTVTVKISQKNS
Starred values were filed as active, the others as inactive; ? = inconclusive; . = not tested or not shown; [ ] = remark or other dose. In the library only some 9% were active in any assay of this set; here they are far more common. Unless noted, calls follow the shape of the dose curve; as a rule, active = well fitted inhibition curve with a large enough effect (not every such curve was filed as active); inconclusive = small, poorly fitted or top-dose-only effect, or another doubt; inactive = no such curve, though single readings can be large or run the other way. Unless noted, % is scaled to controls: 0 for no effect and ±100 for the full control effect.

SMILES	IMPase inh	HPGD inh	ALDH1A1 inh
Cc1ccc(S(=O)(=O)NC2CCCCC2)c(C)c1NS(C)(=O)=O	.	.	-1%
COC(=O)[C@H](Cc1ccccc1)NC(=O)O[C@@H]1C(=O)c2ccc(OC)cc2O[C@H]1c1ccc2c(c1)OCO2	.	-9%	5%
CCOC(=O)C1C(c2cc(OC)c(OC)c(OC)c2)NC(=S)NC1(O)C(F)(F)F (centres undefined)	-2	32µM*	?
CCCNC(=O)c1ccc2snnc2c1	?	-16%	?
O=C(CN1CCNCC1)Nc1ccccc1Cl	0	-2%	-5%
Cc1ccc(C)c(S(=O)(=O)NCc2ccc(C(=O)N3CCC(Cc4ccccc4)CC3)cc2)c1	0	?	?
CCOC(=O)C(NCc1ccco1)(NC(=O)c1ccccc1)C(F)(F)F (centres undefined)	-6	-14%	-1%
N#Cc1c(NC(=O)CSc2nnnn2C2CCCC2)sc2c1CCCC2	3	-21%	3.5µM*
Cc1ccc(N2/C(=N/c3nc(C)cc(C)n3)NC(=O)CC2C(=O)O)cc1 (centres undefined)	4	-17%	-12%
CCCOc1ccc(C(=O)CCNc2ccc(C)c(Cl)c2)cc1	0	-5%	18µM*
CC(C)(O)[C@H](O)COc1c2occc2cc2ccc(=O)oc12	.	-9%	1%
CC(=O)C1=C(C)N(Cc2ccco2)C(=O)N[C@@H]1c1ccccc1	.	-6%	4%
O=C1c2ccsc2SCCN1Cc1ccccc1	.	.	-6%
O=C(CCN1CCC(c2ccc(Cl)s2)=N1)c1ccc(Cl)s1	.	.	3.2µM*
COc1ccc(N=C2SC(C(=O)N3CCN(c4ccc([N+](=O)[O-])cc4)CC3)CC(=O)N2C)cc1 (centres undefined)	.	.	10µM*
COc1cccc(N=C2C(=O)N3CCCc4cccc2c43)c1	.	-11%	0.16µM*
C[Si](C)(C/C=C/CC[C@H](O)C1=CCCCC1=O)c1ccccc1	.	-10%	3%
N#CCCN(Cc1ccccc1)C(=S)NC(=O)c1ccccc1	0	-25%	14µM*
CC(C)(C)C(=O)CSc1nnc(-c2cccs2)n1CC1CCCO1 (centres undefined)	1	-9%	-5%
Cc1c(C(=O)N2CCC(Cc3ccccc3)CC2)sc2ncnc(N3CCC(C)CC3)c12	.	.	-7%
COc1ccc(/C=N/NC(=O)c2cccc([N+](=O)[O-])c2)cc1OS(=O)(=O)c1ccccc1	13	-11%	?
COCCn1c(=O)c(CCc2ccccc2)nc2cnc(OCc3ccccc3)nc21	.	.	25µM*
O=C(/C=C/c1ccccc1)NCCCNC(=O)/C=C/c1ccccc1	.	.	-4%
CC1=C(C(=O)O)N2C(=O)[C@@H](NC(=O)[C@@H](N)C3=CCC=CC3)[C@@H]2SC1	2	.	.
COc1ccc(NC(=O)c2cc(-c3ccccc3)oc2C)cc1	.	22µM*	?
SMILES	IMPase inh	HPGD inh	ALDH1A1 inh
CCOc1cc(/C=C2\NC(=S)N(c3c(C)n(C)n(-c4ccccc4)c3=O)C2=O)ccc1O	.	-6%	-2%
COc1ccc([N+](=O)[O-])cc1NC(=O)C(C)Sc1nc(C)c(C)c(C)n1 (centres undefined)	.	-19%	0%
Cc1ccccc1Oc1cc(-n2ncc(Cl)c(Cl)c2=O)ncn1	.	-17%	1.6µM*
O=C(NCc1ccc2c(c1)OCO2)c1cccc(Cl)c1	2	3.5µM*	-5%
O=C(O)c1c(Sc2ccccc2)c2cc(Cl)ccc2n1Cc1ccc(Cl)cc1	.	-1%	1%
CC(/C=N/NC(=O)c1cc(-c2cccnc2)nc2c1c(C)nn2-c1ccccc1)=C\c1ccccc1	4	.	?
COc1ccc2c(c1)OC/C(=C/c1cccs1)C2=O	-3	.	?
O=C(O)[C@@H]1[C@@H](C(=O)Nc2ncccn2)[C@@H]2C=C[C@@H]1O2	.	-8%	-1%[13.5 µM]
CCOC(=O)C1(Cc2ccccc2C(F)(F)F)CCN(C2CCN(C(C)=O)CC2)CC1	.	.	4%
COc1ccc(NC2C[C@H]3CCCC(=O)N4CC[C@@H](C2)[C@@H]34)cc1 (some centres undefined)	.	0%	4%
O=c1cc(-c2ccc(O)cc2)oc2ccc(O)cc12	.	20µM*	4%
Cc1cnc(CNc2nc(-c3c(C)noc3C)nc3ccccc23)cn1	.	.	0%
CCc1ccc(OCC(=O)N(C)CCC#N)c(Br)c1	0	-4%	23%
CCOC(=O)C1CCN(C(=O)COC(=O)c2ccc(Br)o2)CC1	7	-26%	-8%
O=C(O)Cc1cc(C(=O)Nc2ccc(Br)cc2)sc1-c1ccccc1	.	-26%	?
N#CC1=C(N)NC(SCC(=O)Nc2ccccc2)=C(C#N)C12CCCCC2	-3	-26%	25µM*
O=C(O)CCC(=O)Nc1ccc(C(=O)N2CCCCC2)cc1	-4	0.71µM*	-6%
CCSC1=N/C(=C\c2ccccc2)C(=O)N1c1ccc(OC)cc1	.	.	3%
Cc1cc(N(CC(=O)NC2CC2)S(C)(=O)=O)ccc1Br	.	-2%	-1%
O=C(Cn1nnc2ccccc21)Nc1ccccc1[N+](=O)[O-]	.	.	-5%
COc1ccc(-n2nnnc2SCC(=O)NCCc2ccccc2)cc1OC	.	.	-15%
CCCCCCCC(=O)NNC(=O)CC(=O)Nc1ccccc1C(=O)O	-6	-10%	5%
Cc1ccc(N(CC(=O)N2CC(=O)Nc3ccccc32)S(=O)(=O)c2ccc3c(c2)OCCO3)cc1	-5	-14%	?
C/C=C/Cn1c(SCCCc2ccccc2)nc2c1c(=O)[nH]c(=O)n2C	0	-14%	?
CCOC(=O)N1CCN(CC(=O)Nc2cc(OC)c(OC)cc2C#N)CC1	.	.	15%
SMILES	IMPase inh	HPGD inh	ALDH1A1 inh
COc1ccc(CNC(=O)CSc2nnnn2Cc2ccccc2)cc1	?	-3%	?
CSC1=C(C#N)C(c2cccs2)CC(=O)N1C (centres undefined)	4	-20%	?
CC1=N/C(=C\c2ccc([N+](=O)[O-])cc2)C(=O)N1c1cc(Cl)ccc1C	3	-21%	11µM*
CCOc1ccc(NC(=O)Cn2nnc(C(=O)OC)c2C(=O)OC)cc1	7	.	.
Cc1ccc(/C=N/NC(=O)Cn2nnc(N)n2)o1	.	.	-4%
CCN(CCNC(=O)C1CCN(S(=O)(=O)c2cccc3cccnc23)CC1)c1ccccc1	1	-18%	40µM*
Cc1ccc(Cn2ccsc2=NC(=O)CCl)cc1	.	.	10µM*
CCc1ccc2c(c1)cc(CN(C(=S)Nc1ccc(Cl)cc1)C1CC1)c1nnnn12	?	-22%	?
Cc1cccn2c(CNC3CCCc4ccccc43)c(C(=O)N3CCCCC3)nc12 (centres undefined)	.	.	20µM*
Nc1nnc(SCC(=O)OCC(=O)c2ccccc2Br)s1	.	.	-3%
CCC(C)Oc1cccc(OCCCCN2C(=O)NC(C)(C)C2=O)c1 (centres undefined)	-8	-8%	-12%
CC1(C)CC(=O)CC(=O)/C1=N\Nc1c(Cl)cc(Cl)cc1Cl	-11	-4%	6.3µM*
COc1cccc(Nc2nc3ccc(C(=O)c4ccccc4)cc3n3c(C)nnc23)c1	1	.	.
O=C(NCCc1ccccc1)/C(=C/c1ccco1)c1ccccc1	.	-25%	22µM*
Cn1cnnc1SCC(=O)N1N=C(c2ccc(Cl)cc2)CC1c1ccco1 (centres undefined)	.	.	3%
O=C(COC(=O)c1c[nH]c(=O)[nH]c1=O)Nc1ccccc1Br	.	.	2%
